According to PubChem BioAssay (NCI):
The panel holds about 83,000 compounds, 20% with a hit somewhere; the sample as a whole holds those more often.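 Cells were grown in 96-well plates and exposed to the test compound at a single concentration for 48 hours; results are reported as percent growth, with values below 10 considered active.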 Activity calls are given as the source filed them.

Each compound was assayed on HL-60(TB) leukemia (assay: NCI-60 one-dose screen, 48 h (100 = growth as untreated, 0 = no growth, -100 = all killed)). Details: 10 µM unless noted.

SMILES | growth
COc1ccc(/C=C(\c2cc(OC)c(OC)c(OC)c2)c2nnc(-c3cccs3)o2)cc1 | 92% (inactive)
CC1=C/C(=C(\c2cc(C)c(O)c(C(=O)O)c2)c2c(Cl)cccc2Cl)C=C(C(=O)O)C1=O | 106% (inactive)
CC1(C)c2[nH]c3ccccc3c2C[C@]2(C)[C@H]3C(=O)C=C4[C@@H]5C[C@@](C)(C(N)=O)CC[C@]5(C)CC[C@@]4(C)[C@]3(C)CC[C@@H]12 | 59.9% (inactive)
COc1cccc(C(=O)NC(c2ccc(C)cc2)c2cc(Cl)c3cccnc3c2O)c1 (stereo not given) | 4.15% (active)
CC[C@H](C)[C@H](NC(=O)[C@@H](N)CCC(N)=O)C(=O)N[C@@H](Cc1ccc(O)cc1)C(=O)N[C@@H](CCCCN)C(=O)N[C@@H](CCCCN)C(=O)N[C@@H](Cc1ccc(O)cc1)C(=O)N[C@@H](CCCNC(=N)N)C(=O)N[C@H](C(=O)N[C@@H](Cc1c[nH]c2ccccc12)C(=O)N[C@@H](Cc1ccc(O)cc1)C(=O)N[C@@H](CCCNC(=N)N)C(=O)N[C@@H](CCCCN)C(=O)N[C@@H](C)C(=O)N[C@@H](Cc1c[nH]c2ccccc12)C(=O)N[C@@H](CCCCN)C(=O)N[C@H](C(=O)N[C@@H](CC(C)C)C(=O)NCC(=O)N[C@@H](CCCCN)C(=O)N[C@H](C(N)=O)C(C)C)C(C)C)[C@@H](C)O | 13.9% (inactive)
O=C1C=C(Nc2ccc([N+](=O)[O-])cc2)c2ccccc2C1=O | 3.59% (active)
Cc1ccc(NC(=O)c2sc3nc(C)c(C(=O)c4ccccc4)cc3c2N)cc1 | 84.2% (inactive)
COc1cc(/C=C/C(=O)/C=C/c2ccc(-n3ccnc3C)cc2)ccc1O | 49.5% (inactive)
Cc1ccccc1NC(=O)c1sc2nc3c(cc2c1N)C(=O)CCC3 | 36% (inactive)
CC(=O)OC[C@H]1O[C@@H](n2c(=O)cc(N)[nH]c2=O)C(OC(C)=O)[C@@H]1OC(C)=O (stereo not given in full) | 107% (inactive)
COC(=O)[C@@H](Cc1c[nH]c2ccccc12)NC(=O)/C=C/c1ccccc1 | 0.51% (active)
Cc1cccc(NC(=O)CSc2nc3ccccc3[nH]2)c1 | 101% (inactive)
CCOC(=O)CCC(NC(=O)c1ccc(N)cc1)C(=O)OCC (stereo not given) | 102% (inactive)
C(=C1c2ccccc2-c2ccccc21)c1ccccn1 | 52.3% (inactive)
COc1cc(C2=NN(C(C)=O)C(c3cc(OC)c(OC)c(OC)c3)C2)ccc1O (stereo not given) | -37.6% (active)
COc1ccc(C(O)(CCC(C)C)C(CN2CCOCC2)c2ccc(Cl)cc2)cc1 (stereo not given) | 20.9% (inactive)
CSc1ccccc1C#C/C=C\C#Cc1ccccc1N1CCCC1=O | -33.4% (active)
Cn1c(NCCc2ccc(O)c(O)c2)nc2c1c(=O)n(Cc1ccc(Br)cc1)c(=O)n2C | 2.61% (active)
CN(C)c1ccc(C(=O)OCCCCCCl)cc1 | 76% (inactive)
CN(C)c1ccc(/C=N/NC(=O)c2cccc3ccccc23)c(Cl)c1 | -2.75% (active)

SMILES | growth
CC(O)(c1ccccc1)C(c1ccccc1)C1CCCCN1 (stereo not given) | 78.9% (inactive)
COC(=O)CCCCCn1c2ccccc2c2c3c(c4c5ccccc5[nH]c4c21)C(=O)N(O)C3=O | 19.1% (inactive)
CCSCC1CC(O)(c2ccccc2)CC(c2ccc(F)cc2)O1 (stereo not given) | -31.9% (active)
Cn1[nH]cc(/C=N/C(N)=O)c1=O | 110% (inactive)
CCC(=O)Oc1ccc(/C(=C(\C)c2ccccc2)c2ccc(OCCN(CC)CC)cc2)cc1 | 45.1% (inactive)
O=C(c1ccccc1)c1ccccc1-c1ccccc1 | -4.58% (active)
Nc1nc(N)c(-c2ccc(Cl)cc2)c(/C=C/c2ccc([N+](=O)[O-])cc2)n1 | 47.8% (inactive)
N#CCC1CCCC1 | 102% (inactive)
C[n+]1c2ccccc2nc2ccc(NCCO)cc21 | 70.6% (inactive)
CCCCCC(CCCCC)C(=O)O | 90.4% (inactive)
O=C1CC(c2nc3ccccc3s2)CN1C1CCCCC1 (stereo not given) | 91.3% (inactive)
CCCS(=O)(=O)Nc1ccc(F)c(C(=O)c2c[nH]c3ncc(-c4ccc(OCCCC5CCCCN5)nc4)cc23)c1F (stereo not given) | 97.4% (inactive)
O=C(/C=C/c1ccc(Cl)cc1)c1ccc(Cl)cc1 | 69.2% (inactive)
CCC(=O)Nc1ccccc1C#C/C=C\C#Cc1ccccc1SC | -16.2% (active)
NC(N)=N/N=C(/c1ccccc1)c1ccc(N)cc1 | 98.1% (inactive)
CCCCCCCCCCCCCCCCCCOc1ccccc1CC(=O)OCC[N+]1(C)CCCCC1 | -5.08% (active)
COc1cc(/C=C2\CN(S(=O)(=O)c3ccccc3)C/C(=C\c3cc(CN4CCCC4)c(O)c(OC)c3)C2=O)cc(CN2CCCC2)c1O | -14.8% (active)
COc1cc(C)cc(-c2c(-c3cc(N4CC(O)C4)nc(-c4cccnc4)n3)cnn2C)c1 | 105% (inactive)
CCCCC/C=N/Nc1nc(C)cc(=O)[nH]1 | 108% (inactive)
CCOC(=O)c1c(-c2ccc(Cl)cc2)c(C#N)c2c(C#N)c(N)nn2c1N | 43.4% (inactive)
